The results in this text go back to PubChem BioAssay (NCATS).

Inconclusive results are not listed. Where a call stands in place of a potency, no number is given. The source made the active and inactive calls. Calls follow the shape of the dose curve; as a rule, active = well fitted inhibition curve with a large enough effect; inconclusive = small, poorly fitted or top-dose-only effect; inactive = flat fitted curve, though single readings scatter.
Also: nearly all actives have a fitted effect of over 65% in size.

Glutathione peroxidase 1 (Homo sapiens), sequence (P07203 whole entry, looked up): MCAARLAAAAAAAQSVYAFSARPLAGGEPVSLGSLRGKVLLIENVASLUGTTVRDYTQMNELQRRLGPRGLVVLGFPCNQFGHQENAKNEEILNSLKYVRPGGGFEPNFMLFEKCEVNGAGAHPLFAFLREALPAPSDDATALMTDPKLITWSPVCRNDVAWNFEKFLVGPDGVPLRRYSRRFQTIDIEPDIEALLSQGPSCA

For one test, the target named is Glutathione peroxidase 1 (Homo sapiens) (UniProt P07203). As to the kind of experiment: Primary qHTS Assay for Inhibitors of Recombinant Selenoprotein Glutathione Peroxidase 1 (GPX1) (AID 1845191). As to conditions: recombinant GPX1, GR-coupled NADPH fluorescence, 15 min; series mostly up to 48.8 µM. In a few lines:
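10 nM GPX1 + cpd, 30 min RT; start w/ 1 mM GSH, 0.5 mM cumene hydroperoxide, 0.5 mM NADPH, 100 nM GR, 0.01% BSA; buffer 50 mM Tris-HCl pH 7.5, 2 mM EDTA, 150 mM NaCl; Fl 340/450, 0 & 15 min.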
In general terms: Quantitative high-throughput screening tests each substance at several concentrations.
Turning to `NCCCC(O)(P(=O)(O)O)P(=O)(O)O`, the Potency entry is “inactive”. Still for that read-out and setting: under `Nc1nc(N)nc(-c2cc(Cl)ccc2Cl)n1` stands “inactive”; under `NC(=O)c1ccc2[nH]ccc2c1`, “inactive”; under `CCn1cc(C(=O)O)c(=O)c2cc(F)c(N3CCN(C)CC3)cc21`, “inactive”. Still for that read-out and setting: under `CCC(=O)O[C@]1(C(=O)CCl)[C@@H](C)C[C@H]2[C@@H]3CCC4=CC(=O)C=C[C@]4(C)[C@@]3(F)[C@@H](O)C[C@@]21C` stands “inactive”.

For the next test, the target named is Phospholipid hydroperoxide glutathione peroxidase GPX4 (Homo sapiens) (UniProt P36969). The test is described as follows: Primary qHTS Assay for Inhibitors of Recombinant Selenoprotein Glutathione Peroxidase 4 (GPX4) (AID 1845192). As to conditions: recombinant GPX4, GR-coupled NADPH fluorescence, 15 min; series mostly up to 50 µM. In a few lines: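 NADPH consumption, followed by fluorescence at 340/450 nm between 0 and 15 min, reports GPX4 activity via coupled glutathione reductase (100 nM). Enzyme 200 nM was pre-exposed to compound 30 min; 0.5 mM cumene hydroperoxide and 1 mM GSH served as substrates.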
Phospholipid hydroperoxide glutathione peroxidase GPX4 (Homo sapiens), sequence (P36969 whole entry, looked up): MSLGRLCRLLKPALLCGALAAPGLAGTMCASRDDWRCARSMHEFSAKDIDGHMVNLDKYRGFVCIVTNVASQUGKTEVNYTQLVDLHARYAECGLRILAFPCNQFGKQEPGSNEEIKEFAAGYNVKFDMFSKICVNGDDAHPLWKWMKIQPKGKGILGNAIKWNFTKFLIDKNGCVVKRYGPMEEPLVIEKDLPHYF
On to `CCCCCCNC(=O)n1cc(F)c(=O)[nH]c1=O`, for which the Potency result was “inactive”. Still for that read-out and setting: under `COc1c(N2CCNC(C)C2)c(F)cc2c(=O)c(C(=O)O)cn(C3CC3)c12` (stereo unspecified) stands “inactive”. On the same count and under the same terms, under `CCOC(=O)c1ccc(C#Cc2ccc3c(c2)C(C)(C)CCS3)nc1` stands “inactive”. On the same count and under the same terms, under `CN1CCN(c2c(F)cc3c(=O)c(C(=O)O)cn(CCF)c3c2F)CC1` stands “inactive”. With `S=P(N1CC1)(N1CC1)N1CC1`, the outcome is “inactive [at 0.409 µM]”. As for `OCc1ccc(-c2nn(Cc3ccccc3)c3ccccc23)o1`, the Potency entry was “inactive”.

For `CCC(=O)O[C@]1(C(=O)SCF)[C@H](C)C[C@H]2[C@@H]3C[C@H](F)C4=CC(=O)C=C[C@]4(C)[C@@]3(F)[C@@H](O)C[C@@]21C`, the Potency result was “inactive”. As to `CCC(C)(C)c1ccc(CC(C)CN2C[C@@H](C)O[C@@H](C)C2)cc1` (stereo partly specified), the Potency entry was “inactive”. Still for that read-out and setting: under `CNNCc1ccc(C(=O)NC(C)C)cc1` stands “inactive”. As to `CCN(C)C(=O)Oc1cccc([C@H](C)N(C)C)c1`, the Potency entry is “inactive”. The same measure, in the same setting: under `Cc1c(-c2ccc(O)cc2)n(Cc2ccc(OCCN3CCCCCC3)cc2)c2ccc(O)cc12` stands “inactive”; under `CNC1CCCN(c2c(F)cc3c(=O)c(C(=O)O)cn(C4CC4)c3c2OC)C1` (stereo unspecified), “inactive”. Turning to `CC(C)C[C@H](NC(=O)[C@H](CCc1ccccc1)NC(=O)CN1CCOCC1)C(=O)N[C@@H](Cc1ccccc1)C(=O)N[C@@H](CC(C)C)C(=O)[C@@]1(C)CO1`, the Potency entry is “inactive”. The same measure, in the same setting: under `COC(=O)Nc1nc2ccc(Sc3ccccc3)cc2[nH]1` stands “inactive”; under `COc1cccc(N(C)C(=S)Oc2ccc3c(c2)CCCC3)n1`, “inactive”. The same measure, in the same setting: under `O=NN(CCCl)C(=O)NC1CCCCC1` stands “inactive”. As to `CC(C)C1CCC(C(=O)N[C@H](Cc2ccccc2)C(=O)O)CC1` (stereo partly specified), the Potency entry was “inactive”.

Regarding `NC(=O)c1cccnc1`, the Potency entry was “inactive”. `O=c1oc2c(O)c(O)cc3c(=O)oc4c(O)c(O)cc1c4c23`: the Potency entry was “inactive”. The same measure, in the same setting: under `C[C@@H](NCCCc1cccc(C(F)(F)F)c1)c1cccc2ccccc12` stands “inactive”; under `COc1ccc2c(c1)c(CC(=O)OCC(=O)O)c(C)n2C(=O)c1ccc(Cl)cc1`, “inactive”.

For the molecule `CS(=O)(=O)c1ccc([C@@H](O)[C@@H](CO)NC(=O)C(Cl)Cl)cc1`, the Potency entry is “inactive”.

For the molecule `N[C@@H](Cc1ccc(O)c(O)c1)C(=O)O`, the Potency result is “inactive”. Still for that read-out and setting: under `CN1CCCC(n2nc(Cc3ccc(Cl)cc3)c3ccccc3c2=O)CC1` (stereo unspecified) stands “inactive”; under `O=c1cc(O)c(Cl)c[nH]1`, “inactive”.

Turning to `COc1cc(NCc2ccc3nc(N)nc(N)c3c2C)cc(OC)c1OC`, the Potency result is “inactive”. The same measure, in the same setting: under `CCN1CCCC1CNC(=O)c1cc(S(N)(=O)=O)ccc1OC` (stereo unspecified) stands “inactive”; under `COCCCOc1cc(C[C@@H](C[C@H](N)[C@@H](O)C[C@H](C(=O)NCC(C)(C)C(N)=O)C(C)C)C(C)C)ccc1OC`, “inactive”. The same measure, in the same setting: under `N=C(N)c1ccc(OCCCCCOc2ccc(C(=N)N)cc2)cc1` stands “inactive”; under `C[C@@H]1C[C@H]2[C@@H]3CCC4=CC(=O)C=C[C@]4(C)[C@@]3(Cl)[C@@H](O)C[C@]2(C)[C@@]1(OC(=O)c1ccco1)C(=O)CCl`, “inactive”; under `COc1cc(NS(=O)(=O)c2ccc(N)cc2)nc(OC)n1`, “inactive”. Still for that read-out and setting: under `NCCCC(O)(P(=O)(O)O)P(=O)(O)O` stands “inactive”. For `Nc1nc(N)nc(-c2cc(Cl)ccc2Cl)n1`, the Potency result is “inactive”.

On to `NC(=O)c1ccc2[nH]ccc2c1`, for which the Potency entry was “inactive”. The same measure, in the same setting: under `CCn1cc(C(=O)O)c(=O)c2cc(F)c(N3CCN(C)CC3)cc21` stands “inactive”.

With `CCC(=O)O[C@]1(C(=O)CCl)[C@@H](C)C[C@H]2[C@@H]3CCC4=CC(=O)C=C[C@]4(C)[C@@]3(F)[C@@H](O)C[C@@]21C`, the Potency result was “inactive”.
